{"source": "the OligoGym collection"}
{"target": "SFT2D2", "assay": "pooled miR-30 sensor sort-seq; sequence = guide strand", "details": "shRNA"}
{"sequence": "TTAATGAAGATGCCTCAACAAC", "sensor-assay potency score (higher = more potent)": -1.49}
{"sequence": "ATCACAAGCAACACATTGCTGC", "sensor-assay potency score (higher = more potent)": -0.583}
{"sequence": "TTTATCCTGGTACTCCAGCTTA", "sensor-assay potency score (higher = more potent)": -0.866}
{"sequence": "TCAAACATTCGCTTCAGCTGTT", "sensor-assay potency score (higher = more potent)": 0.727}
{"sequence": "TGCAAAACACAACAGCACCATG", "sensor-assay potency score (higher = more potent)": -1.45}
{"sequence": "AAGAGGTGTAGTCCCTTCCTGG", "sensor-assay potency score (higher = more potent)": -1.12}
{"sequence": "TGATAGTTGCAATCAAACGAGT", "sensor-assay potency score (higher = more potent)": -0.692}
{"sequence": "TACAAAACTGTCCACCAGCTTC", "sensor-assay potency score (higher = more potent)": -0.963}
{"sequence": "TTATCCTGGTACTCCAGCTTAA", "sensor-assay potency score (higher = more potent)": -1.39}
{"sequence": "TTGCAATCAAACGAGTAGGCTC", "sensor-assay potency score (higher = more potent)": -0.3}
{"sequence": "TATAGCAAAACACGCAATGAAG", "sensor-assay potency score (higher = more potent)": -1.77}
{"target": "SFTA2", "assay": "pooled miR-30 sensor sort-seq; sequence = guide strand", "details": "shRNA"}
{"sequence": "AATTTGTCAGAAAAGACTCCTT", "sensor-assay potency score (higher = more potent)": -0.354}
{"sequence": "ATTTGTCAGAAAAGACTCCTTC", "sensor-assay potency score (higher = more potent)": 0.636}
{"sequence": "TCAGTTGCAAAGTCATACCCGG", "sensor-assay potency score (higher = more potent)": 0.0994}
{"sequence": "TCCATGTGAGCTGCCAAGGAGG", "sensor-assay potency score (higher = more potent)": -1.63}
{"sequence": "TTCCATGTGAGCTGCCAAGGAG", "sensor-assay potency score (higher = more potent)": -0.915}
{"sequence": "TGTCAGAAAAGACTCCTTCAGC", "sensor-assay potency score (higher = more potent)": -0.402}
{"sequence": "TTGAGATCTTGCATGGTGGAGG", "sensor-assay potency score (higher = more potent)": -0.323}
